# In PubChem BioAssay (EPA / NIEHS):
# Several values for one entry are separate records, joined by “and”; a condition that tells them apart may be missing. Identical values can stand only once. Inconclusive results are not listed. Where a structure was tested more than once in an assay, its records may differ in their call. Activity calls are given as the source filed them. The calls were made as follows, unless noted: active = hit-call score of the fitted dose curve at least 0.9, where 1 is the maximum; inconclusive = response in the unintended direction; inactive = score below 0.9.
# Assays:
# [1] = ATG_M_19_TRANS: Attagene TRANS-FACTORIAL HepG2 Assay for M19 Transcription Factor (Internal Marker) (AID 2282974); settings: HepG2 Attagene TRANS-FACTORIAL M19 internal marker reporter
# How it was run: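 Background-control readout: after 24 h chemical exposure of transfected HepG2 carrying GAL4-driven reporter units, RNA was reverse-transcribed, amplified, fluorescently labeled and sized by capillary electrophoresis; gain-of-signal fit against DMSO.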
# [2] = target: Oxysterols receptor LXR-alpha (Homo sapiens) (UniProt Q13133); test: ATG_LXRa_TRANS: Attagene TRANS-FACTORIAL HepG2 Assay for human Liver X Receptor alpha (LXRa) (AID 2282980); settings: HepG2 Attagene TRANS reporter, LXRa transactivation
# How it was run: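 Transient HepG2 transfectants, 24 h dosing, RT-PCR/CE mRNA reporter quantitation; gain-of-signal vs DMSO.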
# [3] = target: human Peroxisome Proliferator-activated Receptor delta (PPARd), PPARD (gene 5467) (UniProt Q03181); test: ATG_PPARd_TRANS: Attagene TRANS-FACTORIAL HepG2 Assay for human Peroxisome Proliferator-activated Receptor delta (PPARd) (AID 2283002)
# How it was run: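 HepG2 cells transiently transfected with GAL4-UAS multiplexed reporter units driven by exogenous chimeric NR-GAL4 proteins; 24 h compound exposure. Reporter mRNA measured by RT-PCR, 6-FAM primer extension, HpaI digestion and capillary electrophoresis; gain of signal fitted relative to DMSO.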
# [4] = target: Peroxisome proliferator-activated receptor gamma (Homo sapiens) (UniProt P37231); test: ATG_PPARg_TRANS: Attagene TRANS-FACTORIAL HepG2 Assay for human Peroxisome Proliferator-activated Receptor-gamma (PPARg) (AID 2283007)
# How it was run: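 After 24 h of chemical exposure, transfected HepG2 cells carrying PPARγ-Gal4 chimera reporter constructs are lysed for RNA. Reporter transcripts are measured by RT-PCR and capillary electrophoresis with fluorescent labelling, and gain of signal is fitted versus DMSO.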
# [5] = target: human RAR-related Orphan Receptor beta (RORb), RORB (gene 6096) (UniProt Q92753); test: ATG_RORb_TRANS: Attagene TRANS-FACTORIAL HepG2 Assay for human RAR-related Orphan Receptor beta (RORb) (AID 2283010)
# How it was run: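 In this TRANS-format test, human HepG2 cells express chimeric NR-Gal4 fusion proteins driving GAL4-UAS reporters. After 24 h dosing, reporter transcripts are measured by fluorescent RT-PCR/capillary electrophoresis, with DMSO as negative control.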
# [6] = target: human Thyroid Receptor alpha (THRa1), THRA (gene 7067) (UniProt P10827); test: ATG_THRa1_TRANS: Attagene TRANS-FACTORIAL HepG2 Assay for human Thyroid Receptor alpha (THRa1) (AID 2283014)
# How it was run: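 First, HepG2 cells receive multiple GAL4-UAS reporter units and the chimeric receptor. They are then dosed for 24 h, after which RNA is reverse-transcribed, amplified, labelled, HpaI-cut and sized by capillary electrophoresis; gain relative to DMSO is scored.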
# [7] = TOX21_p53_BLA_p3_viability: Viability Assessment in the Tox21 HCT-116 p53 Agonism Beta-lactamase Assay, Phase 3 (AID 2283593);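 also: cells exposed to compound for 16 h before reading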
# How it was run: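 HCT116 cells, 4000/well, dosed 5 h after plating by pin transfer (217-fold dilution from DMSO stock) and incubated 16 h at 37C, 5% CO2. Viability read as ATP luminescence with CellTiter-Glo after 30 min at room temperature.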
# [8] = TOX21_p53_BLA_p4_viability: Viability Assessment in the Tox21 HCT-116 p53 Agonism Beta-lactamase Assay, Phase 4 (AID 2283597);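 also: hits lower the luminescence signal meaning cytotoxicity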
# How it was run: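 Compound exposure of HCT116 cells lasts 16 h at 37C, 5% CO2, with DMSO stocks diluted 217-fold. Cellular ATP is then quantified by CellTiter-Glo luminescence after 30 min at room temperature.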
# [9] = CCTE_Harrill_HTTr_Viability_MCF7: CCTE's 6-hour Cell Viability Assessment for the High-Throughput Transcriptomics (HTTr) Platform, in MCF-7 cells cultured in DMEM + 10% fetal bovine serum, Harrill Lab (AID 2284010; active = hit-call score of the fitted dose curve at least 0.9, where 1 is the maximum; inactive = score below 0.9)
# How it was run: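 Viability measured through PI dye exclusion by high-content imaging at 6 h post-dosing.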
# [10] = CCTE_Harrill_HTTr_Apoptosis_MCF7: CCTE's 6-hour Apoptosis Assessment for the High-Throughput Transcriptomics (HTTr) Platform, in MCF-7 cells cultured in DMEM + 10% fetal bovine serum, Harrill Lab (AID 2284011; active = hit-call score of the fitted dose curve at least 0.9, where 1 is the maximum; inactive = score below 0.9)
# How it was run: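 Cells are dosed with test chemicals at eight concentrations and imaged 6 hours later for caspase-3/7 activity using a green fluorogenic detection reagent. Activity is fitted in both directions against DMSO controls.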
# [11] = target: Bile acid receptor (Homo sapiens) (UniProt Q96RI1); test: ATG_IR1_CIS: Attagene CIS-FACTORIAL HepG2 Assay for human Nuclear Receptor Subfamily 1 Group H Member 4 (NR1H4), IR1 submotif (AID 2282946; active = hit-call score of the fitted dose curve at least 0.9, where 1 is the maximum; inactive = score below 0.9); settings: IR1 reporter transcription, actives raise or lower the signal
# How it was run: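 HepG2 cells transiently transfected with multiple cis-promoter-driven reporter units to measure endogenous transcription factor activity; 24 h exposure. Reporter mRNA read by RT-PCR, FAM labelling, HpaI digestion and capillary electrophoresis. Bidirectional fit versus DMSO.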
# [12] = target: Bile acid receptor (Homo sapiens) (UniProt Q96RI1); test: ATG_FXR_TRANS: Attagene TRANS-FACTORIAL HepG2 Assay for Farnesoid X Receptor (FXR) (AID 2282979); settings: HepG2 Attagene TRANS FXR-GAL4 reporter transcription;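 also: hits raise reporter mRNA above DMSO so AC50 marks FXR activation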
# How it was run: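 Chimeric FXR-GAL4 activity in transiently transfected human HepG2 liver cells is scored as induction of reporter mRNA after 24 h of dosing. Detection uses RT-PCR with fluorescent labelling and capillary electrophoresis, with DMSO serving as baseline.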
# [13] = target: human RAR-related Orphan Receptor gamma (RORg), RORC (gene 6097) (UniProt P51449); test: ATG_RORg_TRANS: Attagene TRANS-FACTORIAL HepG2 Assay for human RAR-related Orphan Receptor gamma (RORg) (AID 2283011)
# How it was run: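 Activity is scored as increase in GAL4-UAS reporter mRNA over DMSO, detected by fluorescent RT-PCR and capillary electrophoresis in HepG2 cells transiently expressing a RORg-Gal4 chimera, 24 h after dosing.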
# [14] = ATG_XTT_Cytotoxicity: Cytotoxicity Assessment in the Attagene TRANS-FACTORIAL HepG2 Assay (AID 2283584)
# How it was run: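 Transfect HepG2 with GAL4-UAS reporter units, dose compound, incubate 24 h, then measure viable cell number by XTT. Fit concentration response against DMSO baseline.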
# [15] = ACEA_ER_AUC_viability: ACEA Biosciences xCELLigence Real-Time Cell Analysis on Estrogen Receptor Agonism for Viability (AID 2283782);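 also: continuous compound exposure with impedance area under curve over 80 h; hit means loss of impedance signal meaning reduced cell growth or viability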
# How it was run: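 T47D cells preconditioned in phenol red-free RPMI with charcoal-stripped FBS, then dosed with 8-point 1:4 series from 100 uM (up to 0.5% DMSO). Impedance monitored up to ~80 h; area-under-curve loss versus DMSO taken as viability.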
# [16] = target: Glucocorticoid receptor (Homo sapiens) (UniProt P04150); test: ATG_GR_TRANS: Attagene TRANS-FACTORIAL HepG2 Assay for human Glucocorticoid Receptor (GR) (AID 2282978); settings: HepG2 Attagene TRANS GR reporter, mRNA transcription;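 also: activators score as hits since higher reporter transcript over DMSO is fitted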
# How it was run: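 Readout is reporter transcript from a chimeric GR-Gal4 acting on GAL4-UAS in transfected human HepG2 liver cells after 24 h exposure, quantified by RT-PCR and capillary electrophoresis. Activation fitted upward against DMSO.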
# [17] = target: Oxysterols receptor LXR-beta (Homo sapiens) (UniProt P55055); test: ATG_LXRb_TRANS: Attagene TRANS-FACTORIAL HepG2 Assay for human Liver X Receptor beta (LXRb) (AID 2282981); settings: HepG2 Attagene TRANS GAL4-LXRb reporter, mRNA
# How it was run: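 Gain-of-signal mRNA reporter endpoint, DMSO as negative control. Transiently transfected HepG2 cells carrying the NR-Gal4 chimera and GAL4-UAS reporter units were treated 24 h; transcripts quantified by RT-PCR and capillary electrophoresis fluorescence.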
# [18] = target: Nuclear receptor subfamily 1 group I member 2 (Homo sapiens) (UniProt O75469); test: ATG_PXR_TRANS: Attagene TRANS-FACTORIAL HepG2 Assay for human Pregnane X Receptor (PXR) (AID 2283008)
# How it was run: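 Measures mRNA induction of a GAL4-UAS-driven reporter in human HepG2 cells transiently expressing PXR fused to Gal4, following 24 h treatment. DMSO served as negative control and baseline.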
# [19] = target: human Vitamin D Receptor (VDR), VDR (gene 7421) (UniProt P11473); test: ATG_VDR_TRANS: Attagene TRANS-FACTORIAL HepG2 Assay for human Vitamin D Receptor (VDR) (AID 2283022)
# How it was run: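 Fluorescence of labelled reporter cDNA fragments, resolved by capillary electrophoresis, gives mRNA induction after 24 h treatment of HepG2 cells carrying transfected Gal4-fusion reporter units. Activity is fitted in the positive direction with DMSO as baseline.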
# Chain of human Thyroid Receptor alpha (THRa1), THRA (gene 7067) (P10827 whole entry, looked up, the tested form may be a part): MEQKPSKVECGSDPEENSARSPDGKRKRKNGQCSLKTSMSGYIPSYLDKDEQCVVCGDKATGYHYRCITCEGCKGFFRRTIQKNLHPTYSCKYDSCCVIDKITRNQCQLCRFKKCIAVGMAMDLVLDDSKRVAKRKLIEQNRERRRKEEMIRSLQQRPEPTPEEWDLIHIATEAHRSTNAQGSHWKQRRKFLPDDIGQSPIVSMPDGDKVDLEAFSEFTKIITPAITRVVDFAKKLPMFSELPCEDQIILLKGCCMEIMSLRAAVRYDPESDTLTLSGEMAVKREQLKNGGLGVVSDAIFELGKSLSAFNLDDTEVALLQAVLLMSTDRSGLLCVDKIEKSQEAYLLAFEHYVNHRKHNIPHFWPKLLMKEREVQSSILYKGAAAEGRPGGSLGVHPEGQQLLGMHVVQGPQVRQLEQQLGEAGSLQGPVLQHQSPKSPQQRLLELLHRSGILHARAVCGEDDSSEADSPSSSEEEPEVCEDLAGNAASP
# Chain of Nuclear receptor subfamily 1 group I member 2 (Homo sapiens) (O75469 whole entry, looked up, the tested form may be a part): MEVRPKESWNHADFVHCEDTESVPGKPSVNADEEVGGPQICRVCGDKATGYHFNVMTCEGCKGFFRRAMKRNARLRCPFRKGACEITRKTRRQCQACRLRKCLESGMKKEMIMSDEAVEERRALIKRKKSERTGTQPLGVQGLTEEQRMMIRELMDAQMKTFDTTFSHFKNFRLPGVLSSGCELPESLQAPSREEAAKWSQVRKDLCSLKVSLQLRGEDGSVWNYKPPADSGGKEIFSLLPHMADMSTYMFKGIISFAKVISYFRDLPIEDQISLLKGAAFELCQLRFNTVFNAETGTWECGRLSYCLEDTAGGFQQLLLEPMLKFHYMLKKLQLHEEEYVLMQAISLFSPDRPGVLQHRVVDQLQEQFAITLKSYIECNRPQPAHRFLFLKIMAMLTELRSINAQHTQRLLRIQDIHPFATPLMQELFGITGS
# Chain of Glucocorticoid receptor (Homo sapiens) (P04150 whole entry, looked up, the tested form may be a part): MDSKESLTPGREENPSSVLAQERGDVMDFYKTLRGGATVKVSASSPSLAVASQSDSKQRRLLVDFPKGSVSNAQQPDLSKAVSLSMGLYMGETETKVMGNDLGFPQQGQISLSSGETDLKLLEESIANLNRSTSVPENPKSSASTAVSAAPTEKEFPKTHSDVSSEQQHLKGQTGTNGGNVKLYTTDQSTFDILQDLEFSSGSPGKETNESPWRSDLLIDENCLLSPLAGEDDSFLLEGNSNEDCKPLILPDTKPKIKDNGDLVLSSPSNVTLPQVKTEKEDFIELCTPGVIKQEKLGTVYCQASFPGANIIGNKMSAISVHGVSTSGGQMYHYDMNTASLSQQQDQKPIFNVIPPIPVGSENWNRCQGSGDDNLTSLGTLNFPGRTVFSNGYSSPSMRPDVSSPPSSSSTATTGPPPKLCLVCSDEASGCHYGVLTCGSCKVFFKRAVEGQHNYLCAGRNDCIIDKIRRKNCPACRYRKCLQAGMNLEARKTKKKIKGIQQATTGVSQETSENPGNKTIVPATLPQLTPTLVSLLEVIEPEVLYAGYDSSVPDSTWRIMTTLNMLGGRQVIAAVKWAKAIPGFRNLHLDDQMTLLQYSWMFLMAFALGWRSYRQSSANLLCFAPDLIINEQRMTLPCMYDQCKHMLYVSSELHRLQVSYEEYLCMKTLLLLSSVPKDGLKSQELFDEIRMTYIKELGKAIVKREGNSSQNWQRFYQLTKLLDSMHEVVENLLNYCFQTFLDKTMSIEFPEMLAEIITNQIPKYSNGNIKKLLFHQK
# Chain of Oxysterols receptor LXR-beta (Homo sapiens) (P55055 whole entry, looked up, the tested form may be a part): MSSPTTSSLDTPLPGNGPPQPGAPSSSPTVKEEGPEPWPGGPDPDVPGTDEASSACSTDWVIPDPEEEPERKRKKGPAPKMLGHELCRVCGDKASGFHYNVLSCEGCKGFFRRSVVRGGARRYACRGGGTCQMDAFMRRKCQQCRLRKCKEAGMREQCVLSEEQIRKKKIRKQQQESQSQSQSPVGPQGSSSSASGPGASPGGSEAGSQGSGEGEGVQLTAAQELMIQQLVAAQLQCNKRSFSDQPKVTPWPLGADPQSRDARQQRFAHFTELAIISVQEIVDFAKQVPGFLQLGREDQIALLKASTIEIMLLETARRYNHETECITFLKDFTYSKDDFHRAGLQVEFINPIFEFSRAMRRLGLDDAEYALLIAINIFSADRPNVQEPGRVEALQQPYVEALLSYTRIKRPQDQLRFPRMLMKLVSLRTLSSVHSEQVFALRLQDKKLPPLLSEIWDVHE
# Chain of human RAR-related Orphan Receptor gamma (RORg), RORC (gene 6097) (P51449 whole entry, looked up, the tested form may be a part): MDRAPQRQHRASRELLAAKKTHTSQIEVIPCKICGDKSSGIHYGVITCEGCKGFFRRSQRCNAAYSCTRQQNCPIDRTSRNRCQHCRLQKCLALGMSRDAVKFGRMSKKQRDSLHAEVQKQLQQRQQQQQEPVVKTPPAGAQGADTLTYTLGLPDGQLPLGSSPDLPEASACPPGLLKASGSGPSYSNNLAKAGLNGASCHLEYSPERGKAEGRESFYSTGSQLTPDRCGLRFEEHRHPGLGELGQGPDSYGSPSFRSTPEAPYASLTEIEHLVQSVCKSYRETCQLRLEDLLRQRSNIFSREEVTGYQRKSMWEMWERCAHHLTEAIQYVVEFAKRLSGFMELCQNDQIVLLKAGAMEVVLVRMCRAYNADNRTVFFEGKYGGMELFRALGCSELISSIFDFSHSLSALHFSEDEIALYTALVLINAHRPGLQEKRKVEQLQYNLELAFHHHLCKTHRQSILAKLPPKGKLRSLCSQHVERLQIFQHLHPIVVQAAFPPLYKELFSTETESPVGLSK
# Chain of Peroxisome proliferator-activated receptor gamma (Homo sapiens) (P37231 whole entry, looked up, the tested form may be a part): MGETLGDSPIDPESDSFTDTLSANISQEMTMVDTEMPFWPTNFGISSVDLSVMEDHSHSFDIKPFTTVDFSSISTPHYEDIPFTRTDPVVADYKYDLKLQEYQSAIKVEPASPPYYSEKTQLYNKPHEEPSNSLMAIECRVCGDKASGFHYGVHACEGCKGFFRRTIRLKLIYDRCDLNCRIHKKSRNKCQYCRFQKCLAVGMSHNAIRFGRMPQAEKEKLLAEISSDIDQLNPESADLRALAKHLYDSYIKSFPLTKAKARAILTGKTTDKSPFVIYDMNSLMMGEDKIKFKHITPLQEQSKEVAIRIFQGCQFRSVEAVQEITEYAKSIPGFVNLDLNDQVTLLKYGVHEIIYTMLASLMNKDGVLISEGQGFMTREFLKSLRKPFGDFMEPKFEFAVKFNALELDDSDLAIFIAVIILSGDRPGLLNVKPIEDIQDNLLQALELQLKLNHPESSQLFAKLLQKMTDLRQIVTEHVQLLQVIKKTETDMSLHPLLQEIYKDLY
# Chain of human Peroxisome Proliferator-activated Receptor delta (PPARd), PPARD (gene 5467) (Q03181 whole entry, looked up, the tested form may be a part): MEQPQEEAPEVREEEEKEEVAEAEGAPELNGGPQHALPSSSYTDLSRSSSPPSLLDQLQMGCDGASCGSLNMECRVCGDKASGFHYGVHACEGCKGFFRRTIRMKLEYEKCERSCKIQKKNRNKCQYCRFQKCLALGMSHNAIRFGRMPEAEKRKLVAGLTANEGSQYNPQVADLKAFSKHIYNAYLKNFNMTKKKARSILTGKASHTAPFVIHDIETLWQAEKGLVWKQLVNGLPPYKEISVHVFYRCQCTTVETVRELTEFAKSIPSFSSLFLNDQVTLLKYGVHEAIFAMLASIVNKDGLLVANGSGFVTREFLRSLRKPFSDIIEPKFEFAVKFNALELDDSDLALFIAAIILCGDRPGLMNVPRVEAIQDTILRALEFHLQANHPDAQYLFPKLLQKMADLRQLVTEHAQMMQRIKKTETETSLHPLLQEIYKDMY
# Chain of Oxysterols receptor LXR-alpha (Homo sapiens) (Q13133 whole entry, looked up): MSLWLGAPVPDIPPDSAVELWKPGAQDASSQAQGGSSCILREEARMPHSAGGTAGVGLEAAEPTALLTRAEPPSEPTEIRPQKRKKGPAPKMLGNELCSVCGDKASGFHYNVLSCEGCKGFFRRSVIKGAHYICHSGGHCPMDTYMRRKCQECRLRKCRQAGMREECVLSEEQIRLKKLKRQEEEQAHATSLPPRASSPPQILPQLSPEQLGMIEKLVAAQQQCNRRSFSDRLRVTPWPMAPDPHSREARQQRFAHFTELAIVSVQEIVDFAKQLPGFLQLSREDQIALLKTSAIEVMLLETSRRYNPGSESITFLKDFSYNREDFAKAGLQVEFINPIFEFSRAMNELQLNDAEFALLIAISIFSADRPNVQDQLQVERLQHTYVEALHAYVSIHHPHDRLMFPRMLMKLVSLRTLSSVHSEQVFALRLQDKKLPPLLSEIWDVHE
# Chain of human RAR-related Orphan Receptor beta (RORb), RORB (gene 6096) (Q92753 whole entry, looked up, the tested form may be a part): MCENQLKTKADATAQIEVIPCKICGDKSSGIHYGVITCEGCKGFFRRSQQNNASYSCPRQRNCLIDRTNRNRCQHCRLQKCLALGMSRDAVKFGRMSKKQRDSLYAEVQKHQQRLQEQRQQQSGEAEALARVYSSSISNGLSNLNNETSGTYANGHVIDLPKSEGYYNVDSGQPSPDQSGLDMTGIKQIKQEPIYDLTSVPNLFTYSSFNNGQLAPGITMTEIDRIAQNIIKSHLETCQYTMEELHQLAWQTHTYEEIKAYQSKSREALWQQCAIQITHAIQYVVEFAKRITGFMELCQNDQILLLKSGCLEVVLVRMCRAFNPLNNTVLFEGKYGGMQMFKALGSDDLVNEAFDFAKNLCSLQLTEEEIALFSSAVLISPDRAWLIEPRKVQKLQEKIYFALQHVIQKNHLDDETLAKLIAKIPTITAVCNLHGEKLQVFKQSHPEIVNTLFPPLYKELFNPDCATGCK
# Chain of human Vitamin D Receptor (VDR), VDR (gene 7421) (P11473 whole entry, looked up, the tested form may be a part): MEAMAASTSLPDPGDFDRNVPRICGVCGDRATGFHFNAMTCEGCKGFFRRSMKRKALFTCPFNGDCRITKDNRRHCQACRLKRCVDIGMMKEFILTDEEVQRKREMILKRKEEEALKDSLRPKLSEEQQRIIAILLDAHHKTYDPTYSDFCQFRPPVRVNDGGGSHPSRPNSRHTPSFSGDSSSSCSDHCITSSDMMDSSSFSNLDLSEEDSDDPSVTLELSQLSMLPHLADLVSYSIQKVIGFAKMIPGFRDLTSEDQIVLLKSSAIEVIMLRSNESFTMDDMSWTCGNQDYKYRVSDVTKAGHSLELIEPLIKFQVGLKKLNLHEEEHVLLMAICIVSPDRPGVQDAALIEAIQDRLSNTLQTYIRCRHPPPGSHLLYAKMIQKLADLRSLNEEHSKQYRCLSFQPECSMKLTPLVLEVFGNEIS
smiles,measurement,setting,value
CC1=C(CC(=O)O)c2cc(F)ccc2/C1=C\c1ccc(S(C)=O)cc1 (centres undefined),outcome,[1],inactive
same,outcome,[2],inactive
same,outcome,[3],inactive
same,AC50,[4],24.2 µM (active)
same,outcome,[5],inactive
same,outcome,[6],inactive
same,outcome,[7],inactive
same,outcome,[8],inactive
same,outcome,[9],inactive
same,outcome,[10],inactive
O=[N+]([O-])c1ccc2nc[nH]c2c1,outcome,[11],inactive
same,outcome,[1],inactive
same,outcome,[12],inactive
same,outcome,[2],inactive
same,outcome,[4],inactive
same,outcome,[5],inactive
same,outcome,[13],inactive
same,outcome,[6],inactive
same,outcome,[14],inactive
same,outcome,[15],inactive
same,outcome,[9],inactive
same,outcome,[10],inactive
CC1(C)S[C@@H]2[C@H](NC(=O)[C@H](N)c3ccccc3)C(=O)N2[C@H]1C(=O)O,outcome,[16],inactive
same,outcome,[2],inactive
same,outcome,[17],inactive
same,outcome,[4],inactive
same,outcome,[18],inactive
same,outcome,[5],inactive
same,outcome,[13],inactive
same,outcome,[6],inactive
same,outcome,[14],inactive
same,outcome,[7],inactive
same,outcome,[8],inactive
NC(=O)c1ccc(N)cc1,outcome,[11],inactive
same,outcome,[2],inactive
same,outcome,[17],inactive
same,outcome,[13],inactive
same,outcome,[19],inactive
same,outcome,[14],inactive
same,outcome,[8],inactive
NC(=O)c1ccc([N+](=O)[O-])cc1Cl,outcome,[11],inactive
same,outcome,[1],inactive
same,outcome,[16],inactive
same,outcome,[12],inactive
same,outcome,[3],inactive
same,outcome,[4],inactive
same,outcome,[18],inactive
same,outcome,[5],inactive
same,outcome,[6],inactive
same,outcome,[14],inactive
O=[N+]([O-])c1ccc(ON=Cc2cc(Br)c(O)c(Br)c2)c([N+](=O)[O-])c1,AC50,[7],34.4 µM (active)
same,outcome,[8],inactive
CCCCCC[C@@H](O)C/C=C\CCCCCCCC(=O)O,AC50,[11],149 µM (active)
same,outcome,[16],inactive
same,outcome,[12],inactive
same,outcome,[17],inactive
same,AC50,[3],27.3 µM (active)
same,AC50,[4],27.4 µM (active)
same,outcome,[18],inactive
same,outcome,[6],inactive
same,outcome,[19],inactive
same,outcome,[14],inactive
same,AC50,[7],30.5 µM (active)
same,outcome,[7],inactive
same,AC50,[8],40.5 µM (active) and 27.9 µM (active)
same,outcome,[8],inactive
same,outcome,[15],inactive
same,outcome,[9],inactive
same,outcome,[10],inactive
